High-throughput results from PubChem BioAssay.
A selection: hits, their analogues and other compounds. The true share with any hit is near 14%.
Sm TGR inh: inhibitors of Schistosoma mansoni thioredoxin glutathione reductase. Q962Y6. purified TGR, DTNB reduction, TNB absorbance 405 nm. Potency, µM (titrated, usually from 114 µM), inactives show top-dose activity change, negative = inhibition, hits mostly inhibitors. hit rate 3% among 360,000. AID 485364; further: potency means the concentration at half of the fitted maximal effect; nearly all actives have a fitted effect of over 60% in size
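First, TGR (20 nM dispensed) and NADPH were mixed with compound. Second, a 15 min room-temperature incubation followed. Third, further NADPH and then DTNB were added to start the reaction. Finally, TNB absorbance was monitored kinetically.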
Pf growth 48h: inhibits P. falciparum growth in the first generation, 48 h. P. falciparum luciferase growth in erythrocytes, 48 h. Potency, µM (series often up to 28.7 µM), without a hit: top-dose activity change, negative = inhibition, actives largely listed as inhibitors. hit rate 5.9% among 310,000. AID 504832; further: potency means the concentration at half of the fitted maximal effect
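Luminescence readout; reporter = integrated firefly luciferase in P. falciparum. RBC culture at 2% hematocrit, 0.1% parasitemia final, 37 C/5% CO2; decreased signal taken as growth inhibition.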
HCMV antiviral: inhibitors of human cytomegalovirus; activity change, negative = inhibition, % at 57.5 µM; hit rate 4.5% among 410,000; AID 1259415; HFF cells, HCMV-luciferase reporter, 72 h; hits give low values; in the data active means activity change below about -60%; inconclusive means no clear call, values can overlap the other calls; inactive means above about -39%
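Cell-based, HFFs, 1000 cells/well, 16 h 37C; cpds in DMSO + HCMV-luc, MOI 1 PFU/cell; 72 h 37C; OneGlo luminescence after 5 min RT; norm. to buffer vs Salinomycin 10uM.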
Pf growth 96h: P. falciparum growth inhibition at 96 hours; AID 504834; hit rate 6.9% among 320,000; P. falciparum luciferase reporter growth, 96 h; Potency, µM (highest dose often 28.7 µM), for inactives: top-dose activity change, negative = inhibition, most hits filed as inhibitors; further: potency means the concentration at half of the fitted maximal effect
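96 h incubation, 37 C, 5% CO2, of luciferase-reporter P. falciparum-infected RBCs (2% hematocrit, 0.05% parasitemia final) with test compounds; endpoint luminescence.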
Giardia FBPA inh: Giardia lamblia aldolase inhibition; A8B2U2; purified Giardia FBPA; Potency, µM (highest dose often 59.6 µM), for the others: at the top dose activity, negative = inhibition, hits mostly inhibitors; hit rate 0.71% among 290,000; further: potency means the concentration at half of the fitted maximal effect; nearly all actives have a fitted effect of over 55% in size
Target sequence (A8B2U2 whole entry, looked up): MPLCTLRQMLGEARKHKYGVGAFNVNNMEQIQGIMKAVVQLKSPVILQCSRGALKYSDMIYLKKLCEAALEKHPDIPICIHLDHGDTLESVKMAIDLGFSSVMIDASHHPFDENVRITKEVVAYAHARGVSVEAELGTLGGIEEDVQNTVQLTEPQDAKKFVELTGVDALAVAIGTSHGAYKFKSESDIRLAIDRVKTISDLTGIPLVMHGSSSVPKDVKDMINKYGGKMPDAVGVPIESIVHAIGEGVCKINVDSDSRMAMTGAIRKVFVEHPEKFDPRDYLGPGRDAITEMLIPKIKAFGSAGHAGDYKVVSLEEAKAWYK
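40 nM FBPA preincubated 10 min at RT with compound (up to 57.5 uM final), then substrate plus GAPDH/TPI/NAD/arsenate coupling and diaphorase/resazurin added. Fluorescence read after 20 min at RT, 525/598 nm.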
* marks the source's active call; other numbers are inactive results; [ ] = dose if it differs, or a comment. Unless noted, the call rests on the fitted dose curve; in most records, active means well fitted curve in the direction sought with a large enough effect; inconclusive means small, poorly fitted or top-dose-only effect, or another doubt; inactive means no such curve, though single readings can be large; an effect the other way counts as inactive or inconclusive. On the % scale 0 is the no-effect control and ±100 the full control effect.

`Cc1cccc(N(C)S(=O)(=O)c2csc(C(N)=O)c2)c1` gave Sm TGR inh 0%, Pf growth 48h -11%, HCMV antiviral 5, Pf growth 96h 0.66µM* and Giardia FBPA inh 4%.
For COCCN(C(=O)CCCC(=O)Nc1ccccn1)C(C(=O)NC1CCCCC1)c1ccc(C)cc1 (centres undefined) the results were Sm TGR inh 0%, Pf growth 48h 0%, HCMV antiviral 26, Pf growth 96h 9% and Giardia FBPA inh 3%.
Screening O=C(NCCc1csc(-c2ccc(C(F)(F)F)cc2)n1)c1ccc(F)c(F)c1 returned Sm TGR inh 6% and HCMV antiviral -63*.
Screening O=C(CCl)N1CCN(C(=O)C2COc3ccccc3O2)CC1 (centres undefined) returned HCMV antiviral -8.
`CCCN(CC(=O)Nc1ccc(C(N)=O)cc1)CC(=O)Nc1ccc(F)c(F)c1F` gave Sm TGR inh 1%, Pf growth 48h -46%, HCMV antiviral 55, Pf growth 96h -12% and Giardia FBPA inh 3%.
`Cc1ccc(-c2csc(N3CCN(c4ccc5nc(-c6ccncc6)n(CCN6CCCCC6)c5c4)CC3)n2)cc1` gave Sm TGR inh 26%, Pf growth 48h 1.5µM*, Pf growth 96h inconclusive and Giardia FBPA inh inconclusive.
For Cc1cc([N+](=O)[O-])ccc1NC(=O)C[n+]1ccc(N(C)C)cc1 the results were Sm TGR inh 1%, Pf growth 48h -12%, HCMV antiviral -100*, Pf growth 96h 26% and Giardia FBPA inh 0%.
For NS(=O)(=O)c1ccc(CCNC(=O)C2CCCCC2)cc1 the results were Sm TGR inh 4%, Pf growth 48h inconclusive, HCMV antiviral -3, Pf growth 96h 101% and Giardia FBPA inh -1%.
`CC1CCN(S(=O)(=O)c2ccc(C(=O)Nc3nnc(-c4ccncc4)o3)cc2)CC1` gave Sm TGR inh 12%, Pf growth 48h inconclusive, HCMV antiviral -88*, Pf growth 96h inconclusive and Giardia FBPA inh inconclusive.
Screening Cc1cc2c(nc1C)CCCN2C[C@H](O)CN1CCCc2nc(-c3ccc(Br)cc3)ccc21 returned Giardia FBPA inh -7%[12.9 µM].
Screening COc1cc(OC)c(CN2CCCCCCC2)cc1Br returned Sm TGR inh -25%, HCMV antiviral -23, Pf growth 96h 13µM* and Giardia FBPA inh -23%.
For CCCn1c(SCC(=O)NC2CCCCC2)nnc1C1CC1 the results were Sm TGR inh 0%, Pf growth 48h 6%, HCMV antiviral -10 and Pf growth 96h -4%.
For Cc1nc(-c2cccc(NC(=O)COc3ccc(Cl)cc3)c2)cs1 the results were Sm TGR inh 17%, Pf growth 48h 12%, HCMV antiviral -64* and Pf growth 96h 1%.
For NS(=O)(=O)c1ccc(CNC(=O)c2ccc3c(=O)n4c(nc3c2)CCC4)cc1 the results were Sm TGR inh 1%, Pf growth 48h 24%, HCMV antiviral 15 and Pf growth 96h 18%.
COc1cccc([C@@H]2CC=C(C(=O)O)[C@H](c3ccc(Cl)cc3)N2S(=O)(=O)c2ccc(C)cc2)c1 was read as Sm TGR inh -16%, Pf growth 48h inconclusive, HCMV antiviral -11 and Pf growth 96h 9.3µM*.
CCOc1ccccc1N(CC)C(=O)c1ccc2c(=O)n3c(nc2c1)CCCCC3 was read as Sm TGR inh 1%, Pf growth 48h inconclusive, HCMV antiviral inconclusive, Pf growth 96h 12µM* and Giardia FBPA inh 3%.
For CCOCCCNC(=O)c1ccc(CN2CCc3ccccc3C2)cc1 the results were HCMV antiviral -21.
Cc1cc(C(=O)COc2ccc(F)cc2Br)c(C)n1C1CC1 was read as Sm TGR inh -10%, Pf growth 48h inconclusive, HCMV antiviral inconclusive and Pf growth 96h 10µM*.
`CCc1ccc(OC(C)C(=O)N2CCC(c3nc4ccccc4s3)CC2)cc1` (centres undefined) gave Sm TGR inh 4% and HCMV antiviral -14.
`COc1cccc(NC(=O)Cn2c(CCC(=O)O)ccc2-c2ccccc2)c1` gave Sm TGR inh -33%, Pf growth 48h -15%, HCMV antiviral -28, Pf growth 96h 13% and Giardia FBPA inh 12%.
CCOC(=O)N/N=C/c1ccc(OCCSc2ccc(Cl)cc2)c(OCC)c1 was read as Sm TGR inh 3%, Pf growth 48h 1.9µM*, HCMV antiviral -8, Pf growth 96h 3.3µM* and Giardia FBPA inh -8%.
Screening O=C(NN=Cc1c(O)ccc2ccccc12)c1ccc2c(c1)OCO2 returned HCMV antiviral -102*.
Screening CCOc1cc(C=C2C(=O)NC(=O)NC2=O)ccc1OCC(=O)N1CCOCC1 returned Sm TGR inh inconclusive, Pf growth 48h -4%, HCMV antiviral -27, Pf growth 96h 22% and Giardia FBPA inh -19%.
Cc1ccc(N2C(=O)[C@@H]3[C@H](C2=O)[C@H]2C=CC=NN2[C@@H]3C(=O)Nc2ccccc2)cc1 was read as Sm TGR inh inconclusive, Pf growth 48h inconclusive, HCMV antiviral 125, Pf growth 96h inconclusive and Giardia FBPA inh inconclusive.
CCOC(=O)C1CCN(CC(=O)Nc2cc(S(=O)(=O)N3CCCCC3)ccc2Cl)CC1 was read as Sm TGR inh 1%, Pf growth 48h 12µM*, HCMV antiviral -20 and Pf growth 96h inconclusive.
